Results taken from PubChem BioAssay (NCATS).
Inconclusive results are not listed. Unmarked numbers belong to inactive results. Activity calls are given as the source filed them.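 How the source made its calls: active means dose-dependent loss of cell ATP signal giving a full or clear fitted curve, ranked by lower potency value; inconclusive means weak partial curve or response only at the top dose; inactive means no loss of viability signal.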

experiment: Cell Viability - Jurkat (AID 426); conditions: qHTS;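 further: cells exposed to compound for 40 hours at 37 °C before ATP read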
Excerpt: NIH Chemical Genomics Center [NCGC]
NIH Molecular Libraries Screening Centers Network [MLSCN]
National Institutes of Environmental Health Sciences [NIEHS]
National Toxicology Program [NTP]
We have developed a 1536-well cell-based assay for quantitative high throughput screening (qHTS) against a number of cell lines to determine in vitro cytotoxicity of small molecules. This particular assay uses the Jurkat cell line (Clone E6-1) which is derived from the human T cell leukemia.
NCGC Assay Protocol Summary:
The CellTiter-Glo luminescent cell viability assay (Promega) is a homogeneous method to measure the number of viable cells in culture. The end point readout of this assay is based on quantitation of intracellular ATP, an indicator of metabolic activity, using the luciferase reaction. Luciferase catalyzes the oxidation of beetle Luciferin to oxyluciferin and light in the presence of ATP. The luminescent signal is proportional to amount of ATP present.
Using the CellTiter-Glo luminescent cell viability assay, the amount of cellular ATP was measured in the Jurkat cell line with complete culture medium following compound treatment for 40 hours. The assay was performed in opaque white Kalypsys 1536-well plates. In the screen, tamoxifen and doxorubicin were used as positive controls. Library compounds were measured for their ability to cause acute toxicity in the cell line, as reflected by a decrease in intracellular ATP levels, in a concentration-dependent manner. […] AC50 values were determined from concentration-response data modeled with the standard Hill equation.
qHTS protocol for CellTiter Glo Jurkat cellular assay
[Step] [Parameter] [Value] [Description]
1. Reagent; 5 uL; 5000 Jurkat cells/well
3. Controls; 23 nL; Tamoxifen 0.34 uM to 100 uM & Doxorubicin 0.02 nM to 100 uM
4. Time; 40 hr; 37 °C incubation
5. Reagent; 5 uL; CellTiter Glo reagent
6. Time; 20 min; Room Temperature
7. Detection; Luminescence; Viewlux plate reader
Keywords: cell viability, cytotoxicity, Jurkat cell line, luminescence, NTPHTS, NTPHTS_NCGC, NIEHS, EPA, DSSTox, MLSMR, MLSCN, NIH Roadmap, qHTS, NCGC
Potency means the concentration at half of the fitted maximal effect.

Compound | Potency
CCCCCCCCc1ccc(O)cc1 | > 92 µM
O=[N+]([O-])c1cc([N+](=O)[O-])c2ccccc2c1 | > 92 µM
CC(=O)[O][Hg][c]1ccccc1 | 0.47 µM (active)
Nc1ccc(Sc2ccc(N)cc2)cc1 | > 92 µM
C=CC(=O)NCNC(=O)C=C | > 92 µM
Nc1ccc(Cl)cc1 | > 92 µM
Nc1ccc([N+](=O)[O-])cc1 | > 92 µM
Nc1ccc(Cl)cc1N | 4.05 µM (active)
O=C(O)C(Cl)Cl | > 92 µM
O=C(O)COc1ccccc1 | > 92 µM
O=[N+]([O-])c1c(Cl)c(Cl)cc(Cl)c1Cl | > 92 µM
CN(C)NC(=O)CCC(=O)O | > 92 µM
CC(C)(O)C(=O)Nc1ccc([N+](=O)[O-])c(C(F)(F)F)c1 | > 92 µM
OCCCBr | > 92 µM
O=[N+]([O-])c1c2ccccc2cc2ccccc12 | > 92 µM
CCOP(=O)(NC(C)C)Oc1ccc(SC)c(C)c1 (centres undefined) | > 92 µM
CCCCOC(=O)c1ccccc1C(=O)OCc1ccccc1 | > 92 µM
c1cc2ccc3cccc4ccc(c1)c2c34 | > 92 µM
CCOCCOC(C)=O | > 92 µM
C1CCC(NC2CCCCC2)CC1 | > 92 µM
CCCCC(CC)COC(=O)c1ccccc1C(=O)OCC(CC)CCCC (centres undefined) | > 92 µM
Cc1cc(O)ccc1Cl | > 92 µM
O=S(=O)(c1ccc(Cl)cc1)c1ccc(Cl)cc1 | > 92 µM
COC(C)(C)CCCC(C)C/C=C/C(C)=C/C(=O)OC(C)C (centres undefined) | > 92 µM
